The source made the active and inactive calls. A call without a number means that no potency is given here. Calls come from the whole dose curve.
Potency is the fitted concentration of half-maximal effect.

Muscarinic acetylcholine receptor M1 (Homo sapiens), sequence (P11229 whole entry, looked up): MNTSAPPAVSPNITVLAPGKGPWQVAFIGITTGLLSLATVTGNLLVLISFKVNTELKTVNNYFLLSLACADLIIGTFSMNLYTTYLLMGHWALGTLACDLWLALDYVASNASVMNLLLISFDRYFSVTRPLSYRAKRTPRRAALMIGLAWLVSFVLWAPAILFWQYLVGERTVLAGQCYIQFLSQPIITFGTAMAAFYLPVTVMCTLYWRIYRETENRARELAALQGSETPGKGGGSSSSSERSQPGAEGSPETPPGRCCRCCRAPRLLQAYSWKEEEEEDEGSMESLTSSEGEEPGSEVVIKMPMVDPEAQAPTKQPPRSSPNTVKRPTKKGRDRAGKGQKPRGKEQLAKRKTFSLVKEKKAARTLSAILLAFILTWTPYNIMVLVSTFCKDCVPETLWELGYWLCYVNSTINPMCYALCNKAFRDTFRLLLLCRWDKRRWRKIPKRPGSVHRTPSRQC

The target of this assay is Muscarinic acetylcholine receptor M1 (Homo sapiens) (UniProt P11229). Nature of the assay: Cholinergic receptor muscarinic 1 (CHRM1) small molecule agonists, cell-based qHTS assay (AID 1963589). Note: nearly all actives have a fitted effect of over 35% in size. Conditions: CHRM1-CHO cells, agonist mode, calcium flux fluorescence; series mostly up to 76.8 µM. The source says:
National Center for Advancing Translational Sciences [NCATS]
Division of Preclinical Innovation [DPI]
U.S. Environmental Protection Agency [EPA]
National Institutes of Environmental Health Sciences [NIEHS]
National Toxicology Program [NTP]
U.S. Food and Drug Administration [FDA]
The CHRM1 is a muscarinic receptor. This receptor plays a crucial role in learning and memory processes and has long been identified as a promising therapeutic target for the improvement of cognitive decline in Alzheimer's disease (AD). The CHRM1-CHO cell line stably expressing human muscarinic acetylcholine receptor M1 (CHRM1) can be used for screening agonists and antagonists of interactions between CHRM1 and its ligands. The CHRM1-CHO Calcium Flux Assay is a homogeneous fluorescence-based assay for detecting the intracellular calcium level using FDSS kinetic plate reader system.
CHRM1-CHO cells were dispensed at 1000 cells/3uL/well in 1536-well black-clear bottom plates using a Multidrop Dispenser. After the assay plates were incubated at a 37 C/5% CO2 incubator for 18 h, 3 uL of Dye Loading Buffer was transferred to the assay plate by a Flying Reagent Dispenser. The assay plates were incubated at 37 C for 1h. For agonist mode, 23 nL of compounds dissolved in DMSO, positive controls or DMSO only was transferred to the assay plate by a pin tool. […] Each test compound was measured at 15 concentrations in three independent runs.
Turning to `CC(C)OS(C)(=O)=O`, the Potency result was “inactive”.

Consider `O=C(NC(=O)c1c(F)cccc1F)Nc1cc(Cl)c(OC(F)(F)C(F)C(F)(F)F)cc1Cl` (stereo not given), for which the Potency result was “inactive”. The entry for `Cc1ccccc1N` is “inactive”. For `ClCCN1CCOCC1` the value was “inactive”; for `CCCCSP(=O)(SCCCC)SCCCC`, “inactive”; for `Cc1cc(Cl)ccc1O`, “inactive”. For the compound `Cc1[nH]c(=O)n(C(C)(C)C)c(=O)c1Cl`, the Potency entry was “inactive”. The entry for `C=CCCl` is “inactive”; for `C=CCOC(N)=O` it is “inactive”; for `CCCCOC(=O)CCC(=O)OCCCC` it is “inactive”. For `CC(=O)[O][Hg][c]1ccccc1` the value was 43.6 µM (active). The entry for `Nc1ccccc1C(=O)OCC(O)CO` (stereo not given) is “inactive”; for `CCCCCCCCSC(=O)Oc1cc(Cl)nnc1-c1ccccc1` it is “inactive”. With `Cc1cccc(C)c1NC(=O)CN1CCCC1=O`, the Potency result is “inactive”.

With `CCOC(=O)c1ccccc1S(=O)(=O)NC(=O)Nc1nc(Cl)cc(OC)n1`, the Potency result was “inactive”. As for `Cc1cc(N=Nc2ccccc2C)ccc1N`, the Potency entry is “inactive”. Take `CC(C)(N)Cc1ccccc1Cl`: the Potency result was “inactive”. For `Cl[C@H]1OCCO[C@@H]1Cl` the value was “inactive”; for `O=C(O)C1C(C(=O)O)C2(Cl)C(Cl)=C(Cl)C1(Cl)C2(Cl)Cl` (stereo not given), “inactive”. With `C=CCN1C[C@H](C)N([C@H](c2ccc(C(=O)N(CC)CC)cc2)c2cccc(OC)c2)C[C@H]1C`, the Potency entry is “inactive”. Consider `CCCCN=C=O`, for which the Potency entry is “inactive”.

With `CCCCCCn1cc[n+](C)c1`, the Potency entry is “inactive”.

As for `COP(=S)(OC)Oc1cc(Cl)c(Cl)cc1Cl`, the Potency result was “inactive”.

Take `CCOP(=S)(OCC)SCCSCC`: the Potency entry is “inactive”. Turning to `CCCCCCCCCCCCCCCCCC(=O)O`, the Potency result was “inactive”. For `ClCCBr` the value was “inactive”; for `[CH3][Sn]([Cl])([Cl])[Cl]`, “inactive”. Consider `CC(C)c1ccc(OP(=O)(Oc2ccc(C(C)C)cc2)Oc2ccc(C(C)C)cc2)cc1`, for which the Potency entry was “inactive”. For `CCNCC` the value was “inactive”. As for `O=C/C=C/c1ccco1`, the Potency result was “inactive”.

Consider `O=C(NC(=O)c1c(F)cccc1F)Nc1ccc(Cl)cc1`, for which the Potency result was “inactive”. For `COP(=O)(OC)C(O)C(Cl)(Cl)Cl` (stereo not given) the value was “inactive”; for `O=c1ccc(=O)[nH][nH]1`, “inactive”. For `Oc1ccc(Cl)cc1` the value was “inactive”; for `c1ccc2c(c1)oc1ccccc12`, “inactive”. For `O=C(O)c1nc(Cl)ccc1Cl` the value was “inactive”; for `CC[N+]1(CC)CCC(OC(=O)C(O)(c2ccccc2)c2ccccc2)C1` (stereo not given), “inactive”. On to `Cc1cc(Cl)ccc1N`, for which the Potency result is “inactive”.

Consider `c1ccc(C2CO2)cc1` (stereo not given), for which the Potency entry is “inactive”. In the case of `O=C1C(Cl)=C(Cl)C(=O)C(Cl)=C1Cl`, the Potency result is “inactive”.
